# Experimental data reported in the supplement of paper PMC4466140.
# B1: unnamed (peptide)
# chain: NFFRKKLGIPRKLKR
# B2: unnamed (peptide)
# chain: NGRRRPKFRVQLSGN
# Columns and labels:
# Test in all cases: SPOT peptide array binding signal intensity (averaged, normalized) (arbitrary units (background-subtracted, floor 0; scale differs between SH3 domains)); higher = stronger binding of the SH3 domain to the peptide
# CaNbp2 = biological target: CaNbp2
# Summary of the method: (§1)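 Peptides were synthetic 15-mers on cellulose membranes, with every cysteine replaced by serine. They were incubated overnight at 4°C with GST-SH3 domains from four yeast species at 10 μg/ml in TBS-based blocking buffer. Binding signal, the replicate-averaged normalized and background-subtracted spot intensity, is in arbitrary units that differ between domains.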
# CaRvs167 = biological target: CaRvs167
# Summary of the method: as §1
# CaRvs167-3 = biological target: CaRvs167-3
# Summary of the method: as §1
# CaSho1 = biological target: CaSho1
# Summary of the method: as §1
# CaSla1-D1-D2 = biological target: CaSla1-D1-D2
# Summary of the method: as §1
# CaSla1-D3 = biological target: CaSla1-D3
# Summary of the method: as §1
# ScAbp1 = biological target: ScAbp1
# Summary of the method: as §1
# ScBbc1 = biological target: ScBbc1
# Summary of the method: as §1
# ScBem1-D1 = biological target: ScBem1-D1
# Summary of the method: as §1
# ScBzz1-D1 = biological target: ScBzz1-D1
# Summary of the method: as §1
# ScBzz1-D2 = biological target: ScBzz1-D2
# Summary of the method: as §1
# ScCyk3 = biological target: ScCyk3
# Summary of the method: as §1
# ScFus1 = biological target: ScFus1
# Summary of the method: as §1
# ScHof1 = biological target: ScHof1
# Summary of the method: as §1
# ScHse1 = biological target: ScHse1
# Summary of the method: as §1
# ScLsb1 = biological target: ScLsb1
# Summary of the method: as §1
# ScLsb2 = biological target: ScLsb2
# Summary of the method: as §1
# ScLsb3 = biological target: ScLsb3
# Summary of the method: as §1
# ScLsb4 = biological target: ScLsb4
# Summary of the method: as §1
# ScMyo3 = biological target: ScMyo3
# Summary of the method: as §1
# ScMyo5 = biological target: ScMyo5
# Summary of the method: as §1
# ScNbp2 = biological target: ScNbp2
# Summary of the method: as §1
# ScPex13 = biological target: ScPex13
# Summary of the method: as §1
# ScRvs167 = biological target: ScRvs167
# Summary of the method: as §1
# ScSho1 = biological target: ScSho1
# Summary of the method: as §1
# ScSla1-D1-D2 = biological target: ScSla1-D1-D2
# Summary of the method: as §1
# ScSla1-D3 = biological target: ScSla1-D3
# Summary of the method: as §1
# SpAbp1-D1 = biological target: SpAbp1-D1
# Summary of the method: as §1
# SpBbc1 = biological target: SpBbc1
# Summary of the method: as §1
# SpBzz1-D1 = biological target: SpBzz1-D1
# Summary of the method: as §1
# SpBzz1-D2 = biological target: SpBzz1-D2
# Summary of the method: as §1
# SpCyk3 = biological target: SpCyk3
# Summary of the method: as §1
# SpHof1 = biological target: SpHof1
# Summary of the method: as §1
# SpHof1-2 = biological target: SpHof1-2
# Summary of the method: as §1
# SpHof1-3 = biological target: SpHof1-3
# Summary of the method: as §1
# SpHse1 = biological target: SpHse1
# Summary of the method: as §1
# SpLsb1 = biological target: SpLsb1
# Summary of the method: as §1
# SpLsb4 = biological target: SpLsb4
# Summary of the method: as §1
# SpMyo1 = biological target: SpMyo1
# Summary of the method: as §1
# SpNbp2 = biological target: SpNbp2
# Summary of the method: as §1
# SpPex13 = biological target: SpPex13
# Summary of the method: as §1
# SpRvs167 = biological target: SpRvs167
# Summary of the method: as §1
# SpSla1-D1-D2 = biological target: SpSla1-D1-D2
# Summary of the method: as §1
# SpSla1-D3 = biological target: SpSla1-D3
# Summary of the method: as §1
# AgAbp1 = biological target: AgAbp1
# Summary of the method: as §1
# AgBbc1 = biological target: AgBbc1
# Summary of the method: as §1
# AgBem1-D1 = biological target: AgBem1-D1
# Summary of the method: as §1
# AgBzz1-D1 = biological target: AgBzz1-D1
# Summary of the method: as §1
# AgBzz1-D2 = biological target: AgBzz1-D2
# Summary of the method: as §1
# AgCyk3 = biological target: AgCyk3
# Summary of the method: as §1
# AgFus1 = biological target: AgFus1
# Summary of the method: as §1
# AgHof1 = biological target: AgHof1
# Summary of the method: as §1
# AgHse1 = biological target: AgHse1
# Summary of the method: as §1
# AgLsb1 = biological target: AgLsb1
# Summary of the method: as §1
# AgLsb4 = biological target: AgLsb4
# Summary of the method: as §1
# AgMyo5 = biological target: AgMyo5
# Summary of the method: as §1
# AgNbp2 = biological target: AgNbp2
# Summary of the method: as §1
# AgRvs167 = biological target: AgRvs167
# Summary of the method: as §1
# AgSho1 = biological target: AgSho1
# Summary of the method: as §1
# AgSla1-D1-D2 = biological target: AgSla1-D1-D2
# Summary of the method: as §1
# AgSla1-D3 = biological target: AgSla1-D3
# Summary of the method: as §1
# CaAbp1-D1 = biological target: CaAbp1-D1
# Summary of the method: as §1
# CaAbp1-D2 = biological target: CaAbp1-D2
# Summary of the method: as §1
# CaBbc1 = biological target: CaBbc1
# Summary of the method: as §1
# CaBem1-D1 = biological target: CaBem1-D1
# Summary of the method: as §1
# CaBzz1-D1 = biological target: CaBzz1-D1
# Summary of the method: as §1
# CaBzz1-D2 = biological target: CaBzz1-D2
# Summary of the method: as §1
# CaCyk3 = biological target: CaCyk3
# Summary of the method: as §1
# CaFus1 = biological target: CaFus1
# Summary of the method: as §1
# CaHof1 = biological target: CaHof1
# Summary of the method: as §1
# CaHse1 = biological target: CaHse1
# Summary of the method: as §1
# CaLsb1 = biological target: CaLsb1
# Summary of the method: as §1
# CaLsb4 = biological target: CaLsb4
# Summary of the method: as §1
# CaMyo5 = biological target: CaMyo5
# Summary of the method: as §1
binder,measurement,setting,value
B1,SPOT peptide array binding signal intensity,CaNbp2,189
same,SPOT peptide array binding signal intensity,CaRvs167,8.83
same,SPOT peptide array binding signal intensity,CaRvs167-3,47
same,SPOT peptide array binding signal intensity,CaSho1,447
same,SPOT peptide array binding signal intensity,CaSla1-D1-D2,11
same,SPOT peptide array binding signal intensity,CaSla1-D3,2.5
same,SPOT peptide array binding signal intensity,ScAbp1,146
same,SPOT peptide array binding signal intensity,ScBbc1,4.5
same,SPOT peptide array binding signal intensity,ScBem1-D1,14
same,SPOT peptide array binding signal intensity,ScBzz1-D1,9
same,SPOT peptide array binding signal intensity,ScBzz1-D2,13.5
same,SPOT peptide array binding signal intensity,ScCyk3,53
same,SPOT peptide array binding signal intensity,ScFus1,314
same,SPOT peptide array binding signal intensity,ScHof1,1.25
same,SPOT peptide array binding signal intensity,ScHse1,1910
same,SPOT peptide array binding signal intensity,ScLsb1,13.5
same,SPOT peptide array binding signal intensity,ScLsb2,8
same,SPOT peptide array binding signal intensity,ScLsb3,103
same,SPOT peptide array binding signal intensity,ScLsb4,3
same,SPOT peptide array binding signal intensity,ScMyo3,≤ 0
same,SPOT peptide array binding signal intensity,ScMyo5,0.5
same,SPOT peptide array binding signal intensity,ScNbp2,68
same,SPOT peptide array binding signal intensity,ScPex13,0.5
same,SPOT peptide array binding signal intensity,ScRvs167,2.33
same,SPOT peptide array binding signal intensity,ScSho1,473
same,SPOT peptide array binding signal intensity,ScSla1-D1-D2,38.5
same,SPOT peptide array binding signal intensity,ScSla1-D3,6.25
same,SPOT peptide array binding signal intensity,SpAbp1-D1,462
same,SPOT peptide array binding signal intensity,SpBbc1,3
same,SPOT peptide array binding signal intensity,SpBzz1-D1,50
same,SPOT peptide array binding signal intensity,SpBzz1-D2,≤ 0
same,SPOT peptide array binding signal intensity,SpCyk3,≤ 0
same,SPOT peptide array binding signal intensity,SpHof1,87
same,SPOT peptide array binding signal intensity,SpHof1-2,1.25
same,SPOT peptide array binding signal intensity,SpHof1-3,998
same,SPOT peptide array binding signal intensity,SpHse1,1560
same,SPOT peptide array binding signal intensity,SpLsb1,25.5
same,SPOT peptide array binding signal intensity,SpLsb4,19
same,SPOT peptide array binding signal intensity,SpMyo1,0.5
same,SPOT peptide array binding signal intensity,SpNbp2,63.5
same,SPOT peptide array binding signal intensity,SpPex13,5
same,SPOT peptide array binding signal intensity,SpRvs167,3.67
same,SPOT peptide array binding signal intensity,SpSla1-D1-D2,≤ 0
same,SPOT peptide array binding signal intensity,SpSla1-D3,17.5
B2,SPOT peptide array binding signal intensity,AgAbp1,206
same,SPOT peptide array binding signal intensity,AgBbc1,71
same,SPOT peptide array binding signal intensity,AgBem1-D1,339
same,SPOT peptide array binding signal intensity,AgBzz1-D1,84
same,SPOT peptide array binding signal intensity,AgBzz1-D2,46
same,SPOT peptide array binding signal intensity,AgCyk3,5
same,SPOT peptide array binding signal intensity,AgFus1,1440
same,SPOT peptide array binding signal intensity,AgHof1,47.8
same,SPOT peptide array binding signal intensity,AgHse1,1600
same,SPOT peptide array binding signal intensity,AgLsb1,16.5
same,SPOT peptide array binding signal intensity,AgLsb4,379
same,SPOT peptide array binding signal intensity,AgMyo5,1.5
same,SPOT peptide array binding signal intensity,AgNbp2,430
same,SPOT peptide array binding signal intensity,AgRvs167,9
same,SPOT peptide array binding signal intensity,AgSho1,269
same,SPOT peptide array binding signal intensity,AgSla1-D1-D2,462
same,SPOT peptide array binding signal intensity,AgSla1-D3,13
same,SPOT peptide array binding signal intensity,CaAbp1-D1,596
same,SPOT peptide array binding signal intensity,CaAbp1-D2,855
same,SPOT peptide array binding signal intensity,CaBbc1,134
same,SPOT peptide array binding signal intensity,CaBem1-D1,74.5
same,SPOT peptide array binding signal intensity,CaBzz1-D1,185
same,SPOT peptide array binding signal intensity,CaBzz1-D2,114
same,SPOT peptide array binding signal intensity,CaCyk3,33
same,SPOT peptide array binding signal intensity,CaFus1,3650
same,SPOT peptide array binding signal intensity,CaHof1,0.75
same,SPOT peptide array binding signal intensity,CaHse1,202
same,SPOT peptide array binding signal intensity,CaLsb1,4
same,SPOT peptide array binding signal intensity,CaLsb4,238
same,SPOT peptide array binding signal intensity,CaMyo5,4
same,SPOT peptide array binding signal intensity,CaNbp2,762
same,SPOT peptide array binding signal intensity,CaRvs167,80.3
same,SPOT peptide array binding signal intensity,CaRvs167-3,232
same,SPOT peptide array binding signal intensity,CaSho1,1190
same,SPOT peptide array binding signal intensity,CaSla1-D1-D2,295
same,SPOT peptide array binding signal intensity,CaSla1-D3,84
same,SPOT peptide array binding signal intensity,ScAbp1,130
same,SPOT peptide array binding signal intensity,ScBbc1,28.8
same,SPOT peptide array binding signal intensity,ScBem1-D1,166
same,SPOT peptide array binding signal intensity,ScBzz1-D1,41
same,SPOT peptide array binding signal intensity,ScBzz1-D2,104
same,SPOT peptide array binding signal intensity,ScCyk3,131
same,SPOT peptide array binding signal intensity,ScFus1,2430
same,SPOT peptide array binding signal intensity,ScHof1,6.5
same,SPOT peptide array binding signal intensity,ScHse1,3000
same,SPOT peptide array binding signal intensity,ScLsb1,6
same,SPOT peptide array binding signal intensity,ScLsb2,14
same,SPOT peptide array binding signal intensity,ScLsb3,719
same,SPOT peptide array binding signal intensity,ScLsb4,42.5
same,SPOT peptide array binding signal intensity,ScMyo3,1.5
same,SPOT peptide array binding signal intensity,ScMyo5,4.75
same,SPOT peptide array binding signal intensity,ScNbp2,489
same,SPOT peptide array binding signal intensity,ScPex13,4
same,SPOT peptide array binding signal intensity,ScRvs167,52.7
same,SPOT peptide array binding signal intensity,ScSho1,2060
same,SPOT peptide array binding signal intensity,ScSla1-D1-D2,693
same,SPOT peptide array binding signal intensity,ScSla1-D3,6.5
same,SPOT peptide array binding signal intensity,SpAbp1-D1,561
same,SPOT peptide array binding signal intensity,SpBbc1,13
same,SPOT peptide array binding signal intensity,SpBzz1-D1,162
same,SPOT peptide array binding signal intensity,SpBzz1-D2,0.75
same,SPOT peptide array binding signal intensity,SpCyk3,4
same,SPOT peptide array binding signal intensity,SpHof1,269
same,SPOT peptide array binding signal intensity,SpHof1-2,12.5
same,SPOT peptide array binding signal intensity,SpHof1-3,788
same,SPOT peptide array binding signal intensity,SpHse1,1140
same,SPOT peptide array binding signal intensity,SpLsb1,10.5
same,SPOT peptide array binding signal intensity,SpLsb4,294
same,SPOT peptide array binding signal intensity,SpMyo1,18.8
same,SPOT peptide array binding signal intensity,SpNbp2,1300
same,SPOT peptide array binding signal intensity,SpPex13,62.5
same,SPOT peptide array binding signal intensity,SpRvs167,14.2
same,SPOT peptide array binding signal intensity,SpSla1-D1-D2,≤ 0
same,SPOT peptide array binding signal intensity,SpSla1-D3,43
